# Source: PubChem BioAssay (EPA / NIEHS)
# Records with an inconclusive call do not appear. Calls of active or inactive are those of the source. The calls were made as follows: active = hit-call score of the fitted dose curve at least 0.9, where 1 is the maximum; inconclusive = response in the unintended direction; inactive = score below 0.9.
# Assay: ACEA_ER_AUC_viability: ACEA Biosciences xCELLigence Real-Time Cell Analysis on Estrogen Receptor Agonism for Viability (AID 2283782);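 also: continuous compound exposure with impedance area under curve over 80 h; hit means loss of impedance signal meaning reduced cell growth or viability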
# Procedure, shortened: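 T47D cells preconditioned in phenol red-free RPMI with charcoal-stripped FBS, then dosed with 8-point 1:4 series from 100 uM (up to 0.5% DMSO). Impedance monitored up to ~80 h; area-under-curve loss versus DMSO taken as viability.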
Structure (SMILES),outcome,AC50
O=S(=O)(O)CCC(F)(F)C(F)(F)C(F)(F)C(F)(F)C(F)(F)C(F)(F)F,inactive,–
OC(O)(C(F)C(O)(O)C(F)(F)F)C(F)(F)F,–,75 µM (active)
FC(F)(F)COC(OCC(F)(F)F)OCC(F)(F)F,inactive,–
S=P(N1CC1)(N1CC1)N1CC1,–,69 µM (active)
FC(F)=C(F)C(F)(F)C(F)(F)C(F)(F)C(F)(F)C(F)(F)C(F)(F)F,inactive,–
NC(=O)NN=Cc1ccc([N+](=O)[O-])o1,inactive,–
OC[C@H]1O[C@@H]2O[C@H]3[C@H](O)[C@@H](O)[C@@H](O[C@H]4[C@H](O)[C@@H](O)[C@@H](O[C@H]5[C@H](O)[C@@H](O)[C@@H](O[C@H]6[C@H](O)[C@@H](O)[C@@H](O[C@H]7[C@H](O)[C@@H](O)[C@@H](O[C@H]1[C@H](O)[C@H]2O)O[C@@H]7CO)O[C@@H]6CO)O[C@@H]5CO)O[C@@H]4CO)O[C@@H]3CO,inactive,–
Cc1cccc(O)c1C,inactive,–
CCCc1ccccc1,inactive,–
OCCC(F)(F)C(F)(F)C(F)(F)C(F)(F)F,inactive,–
O=C(Cl)C(F)(F)C(F)(F)C(F)(F)C(=O)Cl,inactive,–
FC(F)C(F)(F)COCC1CO1 (centres undefined),inactive,–
Cn1c(=O)c2[nH]cnc2n(C)c1=O,inactive,–
CCOC(N)=O,inactive,–
O=C(O)c1cccc(C[C@@H]2COc3ccc(OCc4nc5cc(F)ccc5s4)cc3[C@@H]2O)c1,inactive,–
CCCCN1C(=O)[C@@H]([C@H](O)C2CCCCC2)NC(=O)C12CCN(Cc1ccc(Oc3ccc(C(=O)O)cc3)cc1)CC2,–,64.6 µM (active)
OC[C@H]1O[C@@](CO)(O[C@H]2O[C@H](CO)[C@@H](O)[C@H](O)[C@H]2O)[C@@H](O)[C@@H]1O,inactive,–
O=C(O)c1ccc2c(c1)nc(C(=O)NC1CCN(C3CC3)CC1)n2Cc1cc(-c2ccc(Cl)s2)on1,inactive,–
OCc1c[nH]c2ccccc12,–,87 µM (active)
COc1cc2c(c(OC)c1OC)-c1ccc(OC)c(=O)cc1[C@@H](NC(C)=O)CC2,–,0.00238 µM (active)
CCc1ccc(O)c(C(C)(C)C)c1,–,25.5 µM (active)
NCC(F)(F)C(F)(F)C(F)(F)C(F)(F)F,inactive,–
O=C(N[C@H](CO)[C@H](O)c1ccc([N+](=O)[O-])cc1)C(Cl)Cl,–,73.2 µM (active)
C[C@@H](Oc1ccc(CNC(=O)c2cccnc2Oc2ccc3c(c2)OCO3)c(F)c1)C(=O)O,inactive,–
